# Screening results as filed in PubChem BioAssay.
# Hits are enriched below; roughly 19% of the tested compounds scored in any of these assays.
# HT1080 IDH1KD tx = qHTS for induction of synthetic lethality in tumor cells producing 2HG: qHTS for the HT-1080-IDH1KD cell line | HT-1080 IDH1 knockdown viability, ATP luminescence, 48 h | Potency, µM (doses to about 46.1 µM), inactives show top-dose activity, negative = toxicity, actives largely listed as cytotoxic | hit rate 2% among 360,000 | AID 686971, 2013;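 further: potency means the concentration at half of the fitted maximal effect; 0% = DMSO wells and -100% = cell-free medium wells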
#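 Cytotoxicity counter-line: IDH1KD HT-1080, 48 h, CellTiter-Glo. Curves classed by r2, magnitude and activity.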
# IL1B secr inh = qHTS for Inhibitors of Inflammasome Signaling: IL-1-beta AlphaLISA Primary Screen. THP-1 LPS/ATP IL-1B secretion, AlphaLISA, 16 h; hits give low values. activity change, % at 57.5 µM. hit rate 4.7% among 360,000. AID 743279, 2014; in the data active means activity change below about -50%; inconclusive means mostly about -30% to -49%
#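 THP-1 cells pretreated 1 hr with compounds (up to 57.5 uM final), then stimulated with LPS (250 ng/mL final) plus ATP (1.25 mM final); secreted IL-1B measured by AlphaLISA after 16 hr, decreased signal indicating inhibition.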
# DT40 TDP1 no CPT = qHTS for Inhibitors of human tyrosyl-DNA phosphodiesterase 1 (TDP1): qHTS in cells in absence of CPT | hit rate 15% among 420,000 | DT40 Tdp1-/- hTDP1 cells, no CPT, ATP luminescence, 48 h | AID 686978, 2013 | Potency, µM (series often up to 46.2 µM), for the others: top-dose activity change, negative = growth inhibition, usual class: inhibitors; further: potency means the concentration at half of the fitted maximal effect; nearly all actives have a fitted effect of over 55% in size
#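 Readout: luminescence from CellTiter-Glo after 30 min in the dark at RT. Cells: DT40 Tdp1-/- with stable hTDP1, 400/well. Exposure: compounds alone, ≥48 hr, 37 °C.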
# DT40 TDP1 CPT = qHTS for Inhibitors of human tyrosyl-DNA phosphodiesterase 1 (TDP1): qHTS in cells in presence of CPT; Potency, µM (top dose mostly 46.2 µM), inactives show top-dose activity change, negative = growth inhibition, usual class: inhibitors; chicken DT40 Tdp1-/-;hTDP1 cells + 20 nM CPT, ATP luminescence, 48 h; hit rate 12% among 420,000; AID 686979, 2013; further: potency means the concentration at half of the fitted maximal effect; nearly all actives have a fitted effect of over 55% in size
#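 Chicken DT40 Tdp1-/- cells stably complemented with human TDP1 were seeded at 400 cells/well in medium containing 20 nM camptothecin, exposed to pin-transferred compounds, and grown at 37 °C for at least 48 hr. Viability was read as ATP luminescence.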
# HT1080-NT tox = qHTS for induction of synthetic lethality in tumor cells producing 2HG: qHTS for the HT-1080-NT fibrosarcoma cell line. HT-1080-NT fibrosarcoma viability, CellTiter-Glo ATP luminescence, 48 h. Potency, µM (doses to about 46.1 µM), inactives show top-dose activity, negative = less viability, usual class: cytotoxic. hit rate 1.6% among 360,000. AID 686970, 2013;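 further: NT is the 2HG producing partner of a matched IDH1 knockdown line; potency means the concentration at half of the fitted maximal effect; 0% = DMSO-treated cells and -100% = media-only wells without cells; nearly all actives have a fitted effect of over 55% in size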
#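 HT-1080-NT fibrosarcoma cells (2HG-overproducing), 750 cells/well in RPMI with 5% FBS, dosed after 2 h and incubated 48 h at 37C. CellTiter-Glo luminescence normalized to DMSO and no-cell wells; concentration-response curves fitted and classed.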
# Numbers without * were called inactive; u = inconclusive; x = not tested or not shown; [ ] = remark or other dose. Unless noted, the call rests on the fitted dose curve; in most records, active means well fitted curve in the direction sought with a large enough effect; inconclusive means small, poorly fitted or top-dose-only effect, or another doubt; inactive means no such curve, though single readings can be large; an effect the other way counts as inactive or inconclusive. Unless noted, on the % scale 0 is the no-effect control and ±100 the full control effect.
SMILES,HT1080 IDH1KD tx,IL1B secr inh,DT40 TDP1 no CPT,DT40 TDP1 CPT,HT1080-NT tox
Cc1cc(=O)n2[nH]c(SCc3ccccc3Cl)nc2n1,-11%,32,-15%,14%,0%
CCOC(=O)/C(=N/Nc1ccc(Cl)cc1)S(=O)(=O)c1ccccc1,1%,-69*,u,-26%,-25%
O=C(O)CCc1n[nH]c(=S)[nH]c1=O,12%,25,-3%,-6%,16%
C[C@H](CO)N1C[C@H](C)[C@H](CN(C)C(=O)Nc2ccc(F)cc2)OCc2ccccc2-c2c(n(C)c3ccccc23)C1=O,-19%,26,13µM*,15µM*,-18%
CN(C)c1ccc(-c2nnn(CC(=O)N3c4ccccc4CCc4ccccc43)n2)cc1,2%,-2,16µM*,u,14%
CCCCn1c(=O)c2c(O)cc(=O)oc2c2ccccc21,7%,42,u,-2%,1%
COc1ccc(CCNc2ccc(C(=O)O)cc2[N+](=O)[O-])cc1OC,0%,27,8%,9%,2%
Cc1ccc(NC(=O)c2cc(-c3ccc(C)o3)nc3ccccc23)cc1,u,19,u,u,u
COc1ccc(CCNC(=O)c2cc(-c3ccccc3OC)on2)cc1OC,1%,u,21µM*,u,7%
O=C(c1ccco1)N1CCCC(c2nc(-c3ccc(S(=O)(=O)NCc4ccccc4)cc3)no2)C1 (stereo unspecified),u,u,18µM*,13µM*,u
CCCc1ccc2oc(C(=O)N(Cc3nccn3C)C(C)C)c(C)c2c1,1%,-7,2.1µM*,5.2µM*,-6%
COc1ccc(/C=C/C(=O)c2cc(F)ccc2OC(=O)c2ccccc2)cc1OC,1.6µM*,u,0.41µM*,0.41µM*,u
CCc1c(C#N)c(SCCC(=O)Nc2cccc(OC)c2)nc2c1C(=O)CC(C)(C)C2,-11%,0,16µM*,u,-4%
C#CCNC(=O)C1=C[C@H](C)[C@@H](CCCO)[C@H](OCC)O1,12%,9,0%,-7%,14%
CCN(CC(=O)Nc1ccccc1OC)C(=O)C1CCCC1,2%,2,-6%,-24%,10%
CC(C)Nc1ccc(-c2nc(-c3ccncc3)no2)cc1[N+](=O)[O-],x,x,-14%,-25%,x
Cc1csc(-c2nc3ccccc3n2C(C)c2nc3ccccc3[nH]2)c1 (stereo unspecified),-6%,-6,u,u,-20%
Cc1ccc(CNC(=O)C2CCCN(S(=O)(=O)c3ccc(-n4cnnn4)cc3)C2)cc1 (stereo unspecified),7%,44,-15%,-18%,11%
Cc1oc(-c2ccccc2Cl)nc1CS(=O)(=O)CC(=O)NC(C)CCc1ccccc1 (stereo unspecified),x,x,u,16µM*,x
CCCCC(=O)N(C)c1c(CC)nc2c(OCC(=O)C(C)(C)C)cccn12,6%,14,-23%,0%,18%
CCCCNCCCOc1ccc(C)cc1Br,-27%,x,16µM*,18µM*,-13%
Nc1c(C(=O)NC2CC2)c2nc3ccccc3nc2n1-c1ccc2c(c1)OCO2,-3%,-51*,u,u,-2%
COc1ccc(C)cc1-n1nnnc1SCC(=O)c1ccc2c(c1)OCCO2,-5%,-13,u,18µM*,0%
CCNc1nc(SCCOc2ccc(Br)cc2)nc(N(C)C)n1,-6%,6,15µM*,u,0%
CCOC(=O)c1cnc(-n2nc(C)cc2C)nc1Nc1ccc(N(C)C)cc1,-20%,-5,1.8µM*,1.3µM*,-8%
SMILES,HT1080 IDH1KD tx,IL1B secr inh,DT40 TDP1 no CPT,DT40 TDP1 CPT,HT1080-NT tox
CCNC(=S)Nc1ccc(N(c2ccccc2)C(C)C)cc1,u,-20,21µM*,26µM*,u
O=C(NCc1cccs1)c1cccc2c(-c3ccc(F)c(F)c3)coc12,-18%,-28,u,u,-15%
CCN(CC)S(=O)(=O)c1ccc(C(=O)NCCc2cc3c(OC)ccc(OC)c3[nH]c2=O)cc1,9%,49,16µM*,u,10%
O=C(N/N=C/c1ccncc1)c1ccccc1,-3%,9,-2%,-8%,-4%
C[C@@H]1CN([C@@H](C)CO)C(=O)c2cc(NC(=O)c3ccccc3)ccc2O[C@@H](C)CCCCO[C@@H]1CN(C)S(=O)(=O)c1ccc(F)cc1,-10%,-18,21µM*,u,-6%
Cc1oc(-c2ccccc2Cl)nc1CS(=O)(=O)CC(=O)N1CCOCC1,-8%,13,-14%,10%,-5%
Cc1cccc(C)c1NC(=O)C(c1ccccc1)N1CCN(c2ccc(C(F)(F)F)cn2)CC1 (stereo unspecified),0%,0,u,23µM*,3%
CCOc1ccc(S(=O)(=O)N2CCN(Cc3nc4ccc(C)cc4o3)CC2)cc1,x,x,u,18µM*,x
O=C(NC1CC1)c1ccc(-c2ccc3nccn3c2)cc1,-4%,-18,-23%,u,11%
O=C(COc1ccc(C(=O)O)cc1)Nc1cccc(C(F)(F)F)c1,18%,49,-13%,-21%,16%
CCc1cc(Br)ccc1NC(=S)NCCc1ccccc1,-8%,u,21µM*,u,-2%
COc1ccc(CC(=O)NCc2ccccc2)cc1,8.2µM*,28,2.9µM*,2.6µM*,u
CCC(C(=O)NC1CCCCC1)n1nc(C)c2sc3ccccc3c2c1=O (stereo unspecified),x,x,9.2µM*,10µM*,x
COc1ccc2[nH]c(C)c(C(=O)CN3CCOCC3)c2c1,1%,-8,0%,12%,1%
COc1ccc(C(=O)N(CCc2ccccc2)Cc2ccccc2)c(OC)n1,-4%,-64*,u,u,-20%
O=C(N/N=C/c1ccccc1F)c1ccc(COc2ccccc2Cl)o1,-1%,u,u,-2%,-3%
Cc1ccc(NC(=O)C2CCC(CNS(=O)(=O)c3cccs3)CC2)cc1C (stereo unspecified),x,x,15µM*,15µM*,x
Cc1ccc(C2CC(=O)Nc3c2ccc2ccccc32)cc1[N+](=O)[O-] (stereo unspecified),u,-30,u,-24%,-25%
CCOC(=O)[C@H]1[C@H]2COc3ccc(Br)cc3[C@@H]2N2C(=O)CN(CC3CCCO3)C(=O)[C@@]12C (stereo partly specified),0%,-13,1%,-12%,0%
